Inconclusive results are not listed. Unmarked numbers belong to inactive results. Active and inactive are the calls of the source. Calls come from the whole dose curve; as a rule, active = well fitted inhibition curve with a large enough effect; inconclusive = small, poorly fitted or top-dose-only effect; inactive = no such curve, though single readings can be large or run the other way.
Potency is the fitted concentration of half-maximal effect.

The first experiment can be described thus: qHTS Screen of the MIPE 4.0 Collection Against Ewings Sarcoma (EW8) (AID 1259255).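 For viability: 100% = DMSO-treated cells and 0% = medium-only wells without cells.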 Note: nearly all actives have a fitted effect of over 35% in size. The following applies: EW8 Ewing sarcoma viability, CellTiter-Glo, 48 h; series mostly up to 45.8 µM; viability: at the top concentration. The method in brief:
(§1)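 Compound titrations go onto adherent log-phase cells 4 h after seeding, incubate 48 h at 37C, then CellTiter-Glo luminescence reports viability relative to DMSO and cell-free controls.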
Background: In qHTS, concentration-response curves come from the screen itself.
With `CC(C)c1cnn2c(NCc3ccccc3)cc(N[C@@H](CO)[C@H](O)CO)nc12`, the Potency was 372 nM (active).

With `COc1cc2c(Nc3ccc(NC(=O)c4ccccc4)cc3)ncnc2cc1OCCCN1CCOCC1`, the Potency was 1050 nM (active).

Consider `CCn1cc(-c2ccnc3[nH]c(-c4cccc(CN(C)C)c4)cc23)c(-c2ccc(NC(=O)N(C)C)cc2)n1`, for which the Potency is 46.9 nM (active).

Consider `CC(C)c1noc(N2CCC(COc3ccc(-c4ccc(S(C)(=O)=O)cc4)nc3)CC2)n1`, for which the “viability” value is 111%.

For `COc1c(N2C[C@@H]3CCCN[C@H]3C2)c(F)cc2c(=O)c(C(=O)O)cn(C3CC3)c12`, the “viability” value was 112%.

As to `C[C@@]12O[C@@H](C[C@]1(O)CO)n1c3ccccc3c3c4c(c5c6ccccc6n2c5c31)CNC4=O`, the Potency is 296 nM (active).

For the compound `O=C(O)CO.[NH2-].[NH2-].[Pt+2]`, the “viability” value was 110%.

On to `Nc1ncnc2c1c(-c1cccc(OCc3ccccc3)c1)cn2C1CC(CN2CCCC2)C1` (stereo not given), for which the Potency was 16600 nM (active).

Regarding `N#CCNC(=O)c1ccc(-c2ccnc(Nc3ccc(N4CCOCC4)cc3)n2)cc1`, the Potency is 13200 nM (active).

On to `CCN(CC)CCNC(=O)c1ccc2nc(-c3ccccc3)c(-c3ccc(CN4CCC(n5c(=O)[nH]c6ccccc65)CC4)cc3)nc2c1`, for which the Potency is 16600 nM (active).

Regarding `COc1cc2nccc(Oc3ccc(NC(=O)C4(C(=O)Nc5ccc(F)cc5)CC4)cc3)c2cc1OC`, the Potency was 1050 nM (active).

`Cc1nc2ccc(CN(C)c3ccc(C(=O)N[C@@H](CCC(=O)O)C(=O)O)s3)cc2c(=O)[nH]1`: the Potency is 26.4 nM (active).

As to `CN(c1ncccc1CNc1nc(Nc2ccc3c(c2)CC(=O)N3)ncc1C(F)(F)F)S(C)(=O)=O`, the Potency was 8330 nM (active).

With `Cn1cc(-c2ccncc2)c(-c2ccc(OCc3ccc4ccccc4n3)cc2)n1`, the Potency was 20900 nM (active).

On to `Cc1cn2cc(C(=O)N(C)CCO)cc(N[C@@H]3CCOc4cccc(C)c43)c2n1`, for which the “viability” value is 120%.

`Nc1ccn([C@@H]2CS[C@H](CO)O2)c(=O)n1`: the “viability” value was 108% [at 92.2 µM].

For the compound `Clc1cccc(-c2nnnn2Cc2cccnc2)c1Cl`, the “viability” value was 109%.

Regarding `C[C@@H](Oc1cc(-n2cnc3ccc(CN4CCN(C)CC4)cc32)sc1C(N)=O)c1ccccc1C(F)(F)F`, the Potency is 74.3 nM (active).

Turning to `CC(C)(C)NC(=O)[C@H]1CN(Cc2cccnc2)CCN1C[C@@H](O)C[C@@H](Cc1ccccc1)C(=O)N[C@H]1c2ccccc2C[C@H]1O`, the Potency is 4180 nM (active).

With `O=C(NCCCNc1nc(Nc2cccc(NC(=O)N3CCCC3)c2)ncc1I)c1cccs1`, the Potency is 1870 nM (active).

For `CN1c2cc(O)c(N=NC(N)=O)cc2CC1S(=O)(=O)O` (stereo not given), the “viability” value was 111%.

For the compound `c1cc(-c2cnn3cc(-c4ccc(OCCN5CCCCC5)cc4)cnc23)ccn1`, the Potency is 18700 nM (active).

On to `CC=CC1=C(C(=O)O)N2C(=O)[C@H](NC(=O)[C@H](N)c3ccc(O)cc3)[C@@H]2SC1`, for which the “viability” value was 115%.

Turning to `CC(O)C1C(=O)N2C(C(=O)O)=C(SC3CNC(C(=O)N(C)C)C3)C(C)C12` (stereo not given), the “viability” value is 111%.

For `c1nc2nc(Nc3ccc(N4CCOCC4)cc3)nc(NC3CCCCC3)c2[nH]1`, the Potency was 2350 nM (active).

For the compound `CC1COC2(CCN(c3nc(=O)c4cc(C(F)(F)F)cc([N+](=O)[O-])c4s3)CC2)O1` (stereo not given), the “viability” value was 122%.

For the compound `Nc1nccc(Oc2ccc(NC(=O)c3c[nH]cc(-c4ccc(F)cc4)c3=O)cc2F)c1Cl`, the Potency is 743 nM (active).

For `CC(C)CC(=O)Nc1n[nH]c2c1CN(C(=O)C1CCN(C)CC1)C2(C)C`, the Potency was 1320 nM (active).

Take `OCc1ccc(-c2ccc(-c3ccc(CO)s3)o2)s1`: the Potency is 7.4 nM (active).

As for `Cc1nc(Nc2n[nH]c3c2CN(C(=O)N[C@H](CN(C)C)c2ccccc2)C3(C)C)c2sccc2n1`, the Potency is 2640 nM (active).

Regarding `COc1cc(-c2nn(C3CCC(N4CCN(C(C)=O)CC4)CC3)c3ncnc(N)c23)ccc1NC(=O)c1cc2ccccc2n1C` (stereo not given), the Potency is 6620 nM (active).

As to `COc1cc2c(NC3CCN(C(C)C)CC3)nc(C3CCCCC3)nc2cc1OCCCN1CCCC1`, the Potency was 5900 nM (active).

Consider `COc1cc(C(=O)NS(=O)(=O)c2ccccc2C)ccc1Cc1cn(C)c2ccc(NC(=O)OC3CCCC3)cc12`, for which the Potency is 16600 nM (active).

For the compound `CCc1c2c(nc3ccc(O)cc13)-c1cc3c(c(=O)n1C2)COC(=O)[C@]3(O)CC`, the Potency was 2.1 nM (active).

For the compound `COC(=O)C[C@](O)(CCCC(C)(C)O)C(=O)O[C@@H]1C(OC)=C[C@]23CCCN2CCc2cc4c(cc2[C@H]13)OCO4`, the “viability” value was 102%.

The nature of a further experiment: qHTS Screen of the MIPE 4.0 Collection Against Ewings Sarcoma (TC32) (AID 1259256).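 For viability (percent of control): 100% = DMSO-treated cells and 0% = medium-only wells without cells.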 Note: nearly all actives have a fitted effect of over 45% in size. To be noted: TC32 Ewing sarcoma viability, CellTiter-Glo, 48 h; series mostly up to 45.8 µM; viability (percent of control): at the top concentration. The method in brief: as §1
Turning to `CC(C)c1cnn2c(NCc3ccccc3)cc(N[C@@H](CO)[C@H](O)CO)nc12`, the Potency was 296 nM (active).

Take `COc1cc2c(Nc3ccc(NC(=O)c4ccccc4)cc3)ncnc2cc1OCCCN1CCOCC1`: the Potency was 3320 nM (active).

As to `CCn1cc(-c2ccnc3[nH]c(-c4cccc(CN(C)C)c4)cc23)c(-c2ccc(NC(=O)N(C)C)cc2)n1`, the Potency is 46.9 nM (active).

For `CC(C)c1noc(N2CCC(COc3ccc(-c4ccc(S(C)(=O)=O)cc4)nc3)CC2)n1`, the “viability (percent of control)” value was 128%.

As for `COc1c(N2C[C@@H]3CCCN[C@H]3C2)c(F)cc2c(=O)c(C(=O)O)cn(C3CC3)c12`, the “viability (percent of control)” value was 19.4%.

Regarding `C[C@@]12O[C@@H](C[C@]1(O)CO)n1c3ccccc3c3c4c(c5c6ccccc6n2c5c31)CNC4=O`, the Potency is 332 nM (active).

Consider `O=C(O)CO.[NH2-].[NH2-].[Pt+2]`, for which the “viability (percent of control)” value was 51.6%.

As for `Nc1ncnc2c1c(-c1cccc(OCc3ccccc3)c1)cn2C1CC(CN2CCCC2)C1` (stereo not given), the Potency was 5260 nM (active).

`N#CCNC(=O)c1ccc(-c2ccnc(Nc3ccc(N4CCOCC4)cc3)n2)cc1`: the Potency is 16600 nM (active).

For `CCN(CC)CCNC(=O)c1ccc2nc(-c3ccccc3)c(-c3ccc(CN4CCC(n5c(=O)[nH]c6ccccc65)CC4)cc3)nc2c1`, the Potency was 18700 nM (active).

With `COc1cc2nccc(Oc3ccc(NC(=O)C4(C(=O)Nc5ccc(F)cc5)CC4)cc3)c2cc1OC`, the Potency was 1660 nM (active).

For the compound `Cc1nc2ccc(CN(C)c3ccc(C(=O)N[C@@H](CCC(=O)O)C(=O)O)s3)cc2c(=O)[nH]1`, the Potency is 33.2 nM (active).

In the case of `CN(c1ncccc1CNc1nc(Nc2ccc3c(c2)CC(=O)N3)ncc1C(F)(F)F)S(C)(=O)=O`, the Potency is 10500 nM (active).

Take `Cn1cc(-c2ccncc2)c(-c2ccc(OCc3ccc4ccccc4n3)cc2)n1`: the Potency is 16600 nM (active).

Turning to `Cc1cn2cc(C(=O)N(C)CCO)cc(N[C@@H]3CCOc4cccc(C)c43)c2n1`, the “viability (percent of control)” value was 131%.

Consider `Nc1ccn([C@@H]2CS[C@H](CO)O2)c(=O)n1`, for which the “viability (percent of control)” value was 124% [at 92.2 µM].

As to `Clc1cccc(-c2nnnn2Cc2cccnc2)c1Cl`, the “viability (percent of control)” value was 128%.

As to `C[C@@H](Oc1cc(-n2cnc3ccc(CN4CCN(C)CC4)cc32)sc1C(N)=O)c1ccccc1C(F)(F)F`, the Potency was 74.3 nM (active).

For `CC(C)(C)NC(=O)[C@H]1CN(Cc2cccnc2)CCN1C[C@@H](O)C[C@@H](Cc1ccccc1)C(=O)N[C@H]1c2ccccc2C[C@H]1O`, the Potency was 1320 nM (active).

Turning to `O=C(NCCCNc1nc(Nc2cccc(NC(=O)N3CCCC3)c2)ncc1I)c1cccs1`, the Potency is 2350 nM (active).

`CN1c2cc(O)c(N=NC(N)=O)cc2CC1S(=O)(=O)O` (stereo not given): the “viability (percent of control)” value is 114%.

For `c1cc(-c2cnn3cc(-c4ccc(OCCN5CCCCC5)cc4)cnc23)ccn1`, the Potency is 20900 nM (active).

On to `CC=CC1=C(C(=O)O)N2C(=O)[C@H](NC(=O)[C@H](N)c3ccc(O)cc3)[C@@H]2SC1`, for which the “viability (percent of control)” value is 136%.

Regarding `CC(O)C1C(=O)N2C(C(=O)O)=C(SC3CNC(C(=O)N(C)C)C3)C(C)C12` (stereo not given), the “viability (percent of control)” value was 128%.

With `c1nc2nc(Nc3ccc(N4CCOCC4)cc3)nc(NC3CCCCC3)c2[nH]1`, the Potency is 1870 nM (active).

As for `CC1COC2(CCN(c3nc(=O)c4cc(C(F)(F)F)cc([N+](=O)[O-])c4s3)CC2)O1` (stereo not given), the “viability (percent of control)” value was 130%.

Take `Nc1nccc(Oc2ccc(NC(=O)c3c[nH]cc(-c4ccc(F)cc4)c3=O)cc2F)c1Cl`: the Potency is 2640 nM (active).

As to `CC(C)CC(=O)Nc1n[nH]c2c1CN(C(=O)C1CCN(C)CC1)C2(C)C`, the Potency is 833 nM (active).

Take `OCc1ccc(-c2ccc(-c3ccc(CO)s3)o2)s1`: the Potency is 18700 nM (active).

In the case of `Cc1nc(Nc2n[nH]c3c2CN(C(=O)N[C@H](CN(C)C)c2ccccc2)C3(C)C)c2sccc2n1`, the Potency was 7430 nM (active).

Turning to `COc1cc(-c2nn(C3CCC(N4CCN(C(C)=O)CC4)CC3)c3ncnc(N)c23)ccc1NC(=O)c1cc2ccccc2n1C` (stereo not given), the Potency was 3720 nM (active).

Regarding `COc1cc2c(NC3CCN(C(C)C)CC3)nc(C3CCCCC3)nc2cc1OCCCN1CCCC1`, the Potency was 5260 nM (active).

For `COc1cc(C(=O)NS(=O)(=O)c2ccccc2C)ccc1Cc1cn(C)c2ccc(NC(=O)OC3CCCC3)cc12`, the Potency was 18700 nM (active).

Turning to `CCc1c2c(nc3ccc(O)cc13)-c1cc3c(c(=O)n1C2)COC(=O)[C@]3(O)CC`, the “viability (percent of control)” value was 97.6%.

In the case of `COC(=O)C[C@](O)(CCCC(C)(C)O)C(=O)O[C@@H]1C(OC)=C[C@]23CCCN2CCc2cc4c(cc2[C@H]13)OCO4`, the “viability (percent of control)” value was 134%.

The term viability denotes a read-out of living cells in per cent, often relative to untreated cells.

The values are drawn from PubChem BioAssay (NCATS).
